TRHR PAM – qHTS for Small Molecule Agonists and Allosteric Enhancers of Human TRH Receptor: Primary Screen for Enhancers. Thyrotropin-releasing hormone receptor (Homo sapiens), P34981. TRHR cells, fluo-8 calcium fluorescence, EC20 TRH enhancement. enhancement, % at 2 µM. hit rate 0.66% among 360,000; in the data active = enhancement above about 30%
Target sequence (P34981 whole entry, looked up): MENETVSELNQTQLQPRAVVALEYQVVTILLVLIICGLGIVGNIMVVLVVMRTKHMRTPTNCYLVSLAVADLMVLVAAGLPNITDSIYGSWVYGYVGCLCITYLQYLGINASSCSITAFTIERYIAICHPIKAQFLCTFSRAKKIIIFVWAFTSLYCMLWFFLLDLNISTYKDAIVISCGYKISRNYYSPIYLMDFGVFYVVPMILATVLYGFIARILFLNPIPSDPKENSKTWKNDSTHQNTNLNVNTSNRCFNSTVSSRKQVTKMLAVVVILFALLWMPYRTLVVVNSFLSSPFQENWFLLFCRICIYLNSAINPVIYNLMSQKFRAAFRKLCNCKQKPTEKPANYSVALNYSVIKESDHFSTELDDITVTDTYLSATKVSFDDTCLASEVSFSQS
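TRHR-expressing cells loaded with fluo-8 calcium dye were read kinetically (ex 480/em 530) during compound addition, then stimulated with an EC20 of TRH (10 nM final). Enhancement of the Gq-mediated intracellular calcium response was scored.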
TRHR ag – qHTS for Small Molecule Agonists and Allosteric Enhancers of Human TRH Receptor: Primary Screen for Agonists. Thyrotropin-releasing hormone receptor (Homo sapiens), P34981. TRHR cells, calcium flux fluo-8, FDSS agonist mode. activation, % at 2 µM. hit rate 0.18% among 360,000; in the data active = activation above about 30%
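Fluo-8-loaded TRHR cells; 10 s baseline, compound added, kinetic Ca2+ fluorescence read 1/s, agonist mode.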
TRPML1 inh – qHTS for Inhibitors of the Human Mucolipin Transient Receptor Potential 1 (TRPML1); Mucolipin-1 (Homo sapiens), Q9GZU1; TRPML1-inducible cells, Ca2+ dye fluorescence, FDSS; active compounds read low; inhibition of EC80 agonist-evoked calcium signal; activity change, negative = inhibition, % (no concentration beside the values); hit rate 0.02% among 390,000; AID 624415, 2012; in the data active = activity change below about -50%; inconclusive = between about -30% and that limit;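 also: stimulus is agonist 54-4 at its EC80 concentration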
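TRPML1-DL cells, Tet-induced overnight (~16 h, 37 °C) at 1,500 cells/well, were loaded with Ca8 no-wash dye plus quencher for 45-90 min at room temperature. Compounds were pinned during FDSS kinetic reading; agonist 54-4 at EC80 (4 uM final) then added.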
TRPML1 ag – qHTS for Agonists of the Human Mucolipin Transient Receptor Potential 1 (TRPML1); Mucolipin-1 (Homo sapiens), Q9GZU1; TRPML1-expressing cells, Ca2+ dye fluorescence, FDSS; activation, % (no concentration beside the values); hit rate 0.12% among 410,000; in the data active = activation above about 50%; inconclusive = mostly about 30% to 49%
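Agonist activity was taken from a 110 s kinetic Ca2+ dye read on the FDSS after pinning compounds onto TRPML1-DL cells. The cells were seeded at 1,500/well with Tet inducer, incubated about 16 h, then dye-loaded at room temperature.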
KCNH2 WT inh – qHTS for Inhibitors of KCHN2 3.1: Wildtype qHTS | Voltage-gated inwardly rectifying potassium channel KCNH2 (Homo sapiens), Q12809 | hit rate 0.37% among 340,000 | activity change, % at 1.84 µM | U2OS, BacMam KCNH2, thallium flux FluxOr; active compounds read low;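 active = maximum activity change below -70%; inconclusive = maximum activity change between -70% and -50%; inactive = maximum activity change above -50%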
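U2OS cells transduced with wild-type KCNH2 virus are loaded with FluxOr dye for 45 min, and thallium flux is measured in kinetic reads before and after stimulation buffer. Rate constants are normalized to DMSO controls.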
KCNH2 3.1 inh – qHTS for Inhibitors of KCHN2 3.1: Mutant qHTS; AID 720553, 2013; hit rate 0.95% among 340,000; activity change, % (tested at about 1.8 µM); U2OS KCNH2 3.1, thallium flux FluxOr; active compounds read low;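 active = maximum activity change below -70%; inconclusive = maximum activity change from -70% to -50%; inactive = maximum activity change above -50%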;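 also: thallium influx rate constant from kinetic fluorescence after stimulation buffer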
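Thallium flux via FluxOr fluorescence (Red40 quencher, 45 min loading) in U2OS cells virally expressing the KCNH2 3.1 isoform (1.77 x 10^8 /mL virus, overnight at 37 C). Rate constants from 2-min kinetic reads post-stimulation, normalised to positive and negative controls.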
Numbers stand for hits; i = inactive; ? = inconclusive; nt = not tested or not shown. In the library only some 1.7% were active in any assay of this set; here they are far more common.

SMILES	TRHR PAM	TRHR ag	TRPML1 inh	TRPML1 ag	KCNH2 WT inh	KCNH2 3.1 inh
CCOC(=O)C1CCCN(C(=O)c2c(-c3ccccc3)noc2C)CC1 (centres undefined)	nt	nt	nt	i	nt	nt
CCCCCCC[n+]1ccc(/C=C/c2c[nH]c3ccccc23)cc1	nt	nt	nt	63	nt	nt
CC(=O)c1cc(C)ccc1OC(=O)CCN1C(=O)C2C3c4ccccc4C(c4ccccc43)C2C1=O (centres undefined)	i	i	i	i	i	-87
CC(C)C[C@H]1CN(CCCC[C@@H]2CNC(=O)C(=O)N2CC2CCCCC2)C(=O)C(=O)N1Cc1ccccc1	nt	nt	nt	i	nt	nt
Cc1cc(C)c(CN2CCCC(CNC(=O)c3ccc(F)cc3)C2)c(-n2cccn2)c1 (centres undefined)	i	i	i	i	-85	-111
Cc1cccc(Cn2cc(S(=O)(=O)c3ccccc3)c(=O)c3cc(F)c(N4CCOCC4)cc32)c1	37.8	i	i	i	nt	nt
CCN(C[C@H]1N[C@@](CC)(C(=O)OC)[C@H]2C(=O)N(Cc3ccccc3)C(=O)[C@@H]12)C(=O)Nc1ccc(C(F)(F)F)cc1	nt	nt	i	i	i	-75
CC(=O)C[C@H]1c2cc(F)cc(F)c2S(=O)(=O)N1C1CCN(Cc2ccccc2)CC1	nt	nt	nt	i	nt	nt
Cc1ccc(S(=O)(=O)N(C)Cc2ccc(C(=O)N/N=C/c3ccc(OC(F)F)cc3)cc2)cc1	i	i	i	i	?	-109
CCOC(=O)c1c(C)[nH]c(C)c1S(=O)(=O)NC(C)Cc1ccco1 (centres undefined)	i	i	i	i	i	-80
CCCC(=O)NC(=S)Nc1ccc(S(=O)(=O)Nc2ccc(OCC)cc2)cc1	i	i	i	i	i	i
N#C/C(=N\O)c1nc2ccccc2s1	32	i	i	i	i	i
CCSc1cc(N2CCCC2)nc(-c2ccc(C)cc2)n1	i	i	i	i	i	i
CN1CCN(c2nc(NCCOC34CC5CC(CC(C5)C3)C4)nc(OCC(F)(F)F)n2)CC1	i	i	i	i	i	-71
CCOc1ccc2c(c1)C(=NNC(=O)c1ccncc1)c1cc(OCC)ccc1-2	35	i	i	i	i	i
Cc1ccc(-n2ncc3c(NCCCn4ccnc4)ncnc32)cc1	30.9	i	i	i	nt	nt
CC(=O)OCON[N+]([O-])=NC1CCCCC1	nt	nt	i	i	nt	nt
Cc1cccc([C@@H](NC(=O)OC(C)(C)C)C(=O)OC(C)(C)C)c1	i	i	i	i	i	i
O=C(O)c1cccc(CN2C(=O)c3ccccc3C2=O)c1	i	i	i	i	i	i
Cc1ccc(S(=O)(=O)N2CCC[C@H]2C(=O)OCC(=O)Nc2ccc3c(c2)OCO3)cc1	nt	nt	i	i	i	i
COc1ccc([N+](=O)[O-])cc1NC(=O)COC(C)=O	i	i	i	i	i	-123
C=CCN1CC(C(=O)N2CCC(Cc3ccc(Cl)cc3)(C(=O)OCC)CC2)CC1=O (centres undefined)	30	i	i	i	i	i
Cc1ccc(OCCN2CCN(c3ncnc4sc(C)c(C)c34)CC2)cc1	i	i	i	i	i	-79
COc1ccccc1N1CCN(S(=O)(=O)c2c(C)sc3ncn(CC(=O)Nc4ccc(C)cc4Br)c(=O)c23)CC1	i	i	i	i	nt	nt
O=C(c1ccccc1)c1ccc(OCCCCN2CCCCC2)cc1	i	i	i	i	i	i
SMILES	TRHR PAM	TRHR ag	TRPML1 inh	TRPML1 ag	KCNH2 WT inh	KCNH2 3.1 inh
Cc1cnn(-c2cc(N/N=C/c3ccccc3)ncn2)c1	i	i	i	i	i	i
O=C(c1cccc([N+](=O)[O-])c1)N1CCN(C/C=C/c2ccccc2)CC1	i	i	?	i	i	i
Cc1ccnc(NC(=O)c2cccc(S(=O)(=O)N3CCN(c4ccc(F)cc4)CC3)c2)c1	i	i	i	i	i	-72
Cc1ccc(/C=N/Nc2cc(C)nc(NCc3ccccc3)n2)cc1	i	i	i	i	i	-80
COc1cccc(-c2nc(CN3CCN(C(=O)c4ccco4)CC3)c(C)o2)c1OC	nt	nt	i	i	i	-90
O=C(COC(=O)c1cc(=O)[nH]c2ccc(Br)cc12)c1ccccc1	33	i	i	i	i	i
Cc1ccnc2ccc([N+](=O)[O-])cc12	nt	nt	nt	i	nt	nt
Cn1c(=O)c2[nH]c(NN=Cc3cccc(Br)c3)nc2n(C)c1=O	nt	nt	i	i	i	i
CC(C)n1c(NCc2ccc(Cl)cc2)nc2ccccc21	40	i	i	i	i	i
COc1cccc(C(=O)NCC(=O)OCc2cc(=O)n3c(C)csc3n2)c1	34	i	i	i	nt	nt
O=c1oc2c(O)cccc2cc1-c1nc2ccccc2[nH]1	48	199	i	i	i	i
CCCN1CCN(CCCNC(=O)C2CCCN(c3nc4ccc(OCC)cc4s3)C2)CC1 (centres undefined)	i	i	i	i	i	i
Cc1cccc(-n2ncc3c(NCCCn4ccnc4)ncnc32)c1	i	i	i	i	i	i
COc1ccc(Cl)cc1NC(=O)Cn1c(=O)n(CCC(=O)NCc2ccc3c(c2)OCO3)c(=O)c2ccccc21	i	i	i	i	nt	nt
O=c1ccc(Cl)nn1-c1ccccc1	nt	nt	i	i	i	i
CN(C)c1ccc(/C=C/c2cccc3ccccc23)cc1	nt	nt	nt	i	nt	nt
NC(=O)C1CCN(C(=O)c2ccc3ccccc3c2)CC1	i	i	i	i	i	i
Cc1ccc(C(=O)N2CCN(c3ccc(NC(=O)c4ccc(Br)o4)cc3)CC2)cc1	i	i	i	i	i	-83
COc1ccccc1NC(=O)C1CCCN(c2ncnc3c2nc2n3CCCCC2)C1 (centres undefined)	i	i	i	i	i	i
CCOc1ccc(C(=O)NCCc2sc(-c3cccc(F)c3)nc2C)cc1OCC	i	i	i	i	nt	nt
